From the supplement of paper PMC8728848
The full list was thinned out, with the strongest signals kept by preference.

Assays:
Assay in all cases: glycan array binding signal (z-score within array); higher = stronger binding
Details in all cases: glycan notation: IUPAC condensed, linker removed
[1] = target: Gal(b1-4)GlcNAc(b1-6)[Gal(b1-4)GlcNAc(b1-3)]GalNAc
Procedure, shortened: (§1)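 Negative Z-scores can be read as non-binding. The Z-score is calculated within each array and then averaged across arrays of one protein sequence at different concentrations or buffers and across linkers. Arrays, 3228 in all, were curated from the Consortium for Functional Glycomics database and kept only where the protein sequence was available.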

[2] = target: Gal3S(b1-4)[Fuc(a1-3)]Glc6S
Procedure, shortened: as §1

Gal6S(b1-3)GlcNAc = target: Gal6S(b1-3)GlcNAc
Procedure, shortened: as §1

Gal6S(b1-4)GlcNAc6S = target: Gal6S(b1-4)GlcNAc6S
Procedure, shortened: as §1

GalNAc(b1-4)Gal(b1-4)Glc = target: GalNAc(b1-4)Gal(b1-4)Glc
Procedure, shortened: as §1

[3] = target: GalNAc(b1-4)GlcNAc(b1-3)GalNAc(b1-4)GlcNAc
Procedure, shortened: as §1

[4] = target: GlcNAc(b1-2)[GlcNAc(b1-4)]Man(a1-3)[GlcNAc(b1-4)][GlcNAc(b1-2)[GlcNAc(b1-6)]Man(a1-6)]Man(b1-4)GlcNAc(b1-4)GlcNAc
Procedure, shortened: as §1

GlcNAc(b1-4)GlcNAc = target: GlcNAc(b1-4)GlcNAc
Procedure, shortened: as §1

[5] = target: GlcNAc(b1-6)Gal(b1-4)GlcNAc
Procedure, shortened: as §1

[6] = target: Man(a1-2)Man(a1-2)Man(a1-6)[Man(a1-3)]Man
Procedure, shortened: as §1

Man(a1-2)Man(a1-3)Man = target: Man(a1-2)Man(a1-3)Man
Procedure, shortened: as §1

Man(a1-6)Man = target: Man(a1-6)Man
Procedure, shortened: as §1

MurNAc(b1-4)GlcNAc = target: MurNAc(b1-4)GlcNAc
Procedure, shortened: as §1

[7] = target: Neu5Ac(a2-3)Gal(b1-3)GalNAc(b1-4)[Neu5Ac(a2-3)]Gal(b1-4)Glc
Procedure, shortened: as §1

[8] = target: Neu5Ac(a2-3)Gal(b1-3)GlcNAc(b1-2)Man(a1-3)[Neu5Ac(a2-3)Gal(b1-3)GlcNAc(b1-2)Man(a1-6)]Man(b1-4)GlcNAc(b1-4)GlcNAc
Procedure, shortened: as §1

[9] = target: Neu5Ac(a2-3)Gal(b1-3)GlcNAc(b1-3)Gal(b1-4)GlcNAc
Procedure, shortened: as §1

[10] = target: Neu5Ac(a2-3)Gal(b1-3)GlcNAc(b1-6)GalNAc
Procedure, shortened: as §1

[11] = target: Neu5Ac(a2-3)Gal(b1-3)[Fuc(a1-4)]GlcNAc(b1-3)Gal(b1-3)[Fuc(a1-4)]GlcNAc
Procedure, shortened: as §1

[12] = target: Neu5Ac(a2-3)Gal(b1-3)[Neu5Ac(a2-6)]GlcNAc(b1-3)[Fuc(a1-3)[Gal(b1-4)]GlcNAc(b1-6)]Gal(b1-4)Glc
Procedure, shortened: as §1

[13] = target: Neu5Ac(a2-3)Gal(b1-4)GlcNAc(b1-2)Man(a1-3)[Neu5Ac(a2-6)Gal(b1-4)GlcNAc(b1-2)Man(a1-6)]Man(b1-4)GlcNAc(b1-4)GlcNAc
Procedure, shortened: as §1

[14] = target: Neu5Ac(a2-3)Gal(b1-4)GlcNAc(b1-2)[Neu5Ac(a2-3)Gal(b1-4)GlcNAc(b1-4)]Man(a1-3)[GlcNAc(b1-4)][Neu5Ac(a2-3)Gal(b1-4)GlcNAc(b1-2)[Neu5Ac(a2-3)Gal(b1-4)GlcNAc(b1-6)]Man(a1-6)]Man(b1-4)GlcNAc(b1-4)GlcNAc
Procedure, shortened: as §1

[15] = target: Neu5Ac(a2-3)Gal(b1-4)GlcNAc(b1-3)Gal(b1-3)GlcNAc
Procedure, shortened: as §1

Neu5Ac(a2-6)Gal = target: Neu5Ac(a2-6)Gal
Procedure, shortened: as §1

[16] = target: Neu5Ac(a2-6)Gal(b1-3)GlcNAc(b1-3)[Gal(b1-4)GlcNAc(b1-6)]Gal(b1-4)Glc
Procedure, shortened: as §1

[17] = target: Neu5Ac(a2-6)Gal(b1-4)GlcNAc(b1-2)Man(a1-3)[Man(a1-6)]Man(b1-4)GlcNAc(b1-4)GlcNAc
Procedure, shortened: as §1

[18] = target: Neu5Ac(a2-6)Gal(b1-4)GlcNAc(b1-2)Man(a1-3)[Neu5Ac(a2-6)Gal(b1-4)GlcNAc(b1-2)Man(a1-6)]Man(b1-4)GlcNAc(b1-4)[Fuc(a1-6)]GlcNAc
Procedure, shortened: as §1

[19] = target: Neu5Ac(a2-6)Gal(b1-4)GlcNAc(b1-2)Man(a1-6)[Gal(b1-4)GlcNAc(b1-2)Man(a1-3)]Man(b1-4)GlcNAc(b1-4)GlcNAc
Procedure, shortened: as §1

[20] = target: Neu5Gc(a2-3)Gal(b1-4)[Fuc(a1-3)]GlcNAc
Procedure, shortened: as §1

[21] = target: Neu5Gc(a2-8)Neu5Gc(a2-3)Gal(b1-4)GlcNAc(b1-3)Gal(b1-4)GlcNAc
Procedure, shortened: as §1

B1: GS13686A-pdi-553-26-553 (Parabacteroides distasonis) (protein)
chain: NENPDKPTDDVNYNMNEPRLASTLRGGLIIEGNVEQRLKPLQIDFYSQMTVDGGGWGTKNYIQDDEWNNLVWEEYLKQIASINIVIRSLTEKDKDAYANTIAFARIWRVYVHTLAADKFGPMPFPAYEIVEANPPYKSLKDIYDEYFRELDAAINGFNDSAQPIFSDAGIDLIYKNDVSKWKRFANSLRLRLAVRLTEVDQEKCIAEANAAISSPAGLISDKADNAYMPPKADGSWGQDYNYTMFQITWSGPICMSKSVEKLVTNIGGVAWPQGVVNQTSGVAVSSVHPEKVDPRAPKIFQPGIENGDWKGLVYGPKAEEANTGIYQSKQCAELGFIIKDGYPYKSRPYDLFLSEEVHFLKAELYARGFIAGDAKSEYEAGVRASFATWGVTSEVDDYLTSTEKNEAGTSARYDDQQGAGNTALEKIITQKYIAGIPDLAQEGWNDKRRLNLPRLDVAVYRDQAVYNNNDKDILKSANFIKRMRYPTKESLINATEYEKGKSMLGGKGDIVSTPLWWDKNSNYCTSSK
In the case of B1, the “glycan array binding signal (z-score)” value [1] is reported as -0.002, the “glycan array binding signal (z-score)” value [2] is reported as 0.425 and the “glycan array binding signal (z-score)” value (Gal6S(b1-3)GlcNAc) is reported as 22.6. For the same binder, the “glycan array binding signal (z-score)” value (Gal6S(b1-4)GlcNAc6S) was -0.176, the “glycan array binding signal (z-score)” value (GalNAc(b1-4)Gal(b1-4)Glc) was 0.208 and the “glycan array binding signal (z-score)” value [3] was 0.492. The “glycan array binding signal (z-score)” value [4] was -0.24, the “glycan array binding signal (z-score)” value (GlcNAc(b1-4)GlcNAc) was -0.294 and the “glycan array binding signal (z-score)” value [5] was -0.023. The “glycan array binding signal (z-score)” value [6] was -0.073, the “glycan array binding signal (z-score)” value (Man(a1-2)Man(a1-3)Man) was -0.226 and the “glycan array binding signal (z-score)” value (Man(a1-6)Man) was 0.458. The “glycan array binding signal (z-score)” value (MurNAc(b1-4)GlcNAc) was -0.226, the “glycan array binding signal (z-score)” value [7] was -0.071 and the “glycan array binding signal (z-score)” value [8] was -0.099. The “glycan array binding signal (z-score)” value [9] was -0.307, the “glycan array binding signal (z-score)” value [10] was 3.88 and the “glycan array binding signal (z-score)” value [11] was -0.153. The “glycan array binding signal (z-score)” value [12] was -0.086, the “glycan array binding signal (z-score)” value [13] was 1.01 and the “glycan array binding signal (z-score)” value [14] was 0.051. The “glycan array binding signal (z-score)” value [15] was -0.389, the “glycan array binding signal (z-score)” value (Neu5Ac(a2-6)Gal) was -0.025 and the “glycan array binding signal (z-score)” value [16] was 2. The “glycan array binding signal (z-score)” value [17] was 0.341, the “glycan array binding signal (z-score)” value [18] was 0.391 and the “glycan array binding signal (z-score)” value [19] was 0.126. The “glycan array binding signal (z-score)” value [20] was 0.009 and the “glycan array binding signal (z-score)” value [21] was -0.323.
